Compound activity: PubChem, Broad Institute
STK33 kin inh: human STK33 kinase inhibition. Q9BYT3. ADP-Glo luminescence, MBP substrate. inhibition, % at 12.5 µM. hit rate 0.44% among 27,000; in the data active = inhibition above about 20%; inconclusive = no clear call, values can overlap the other calls
Target sequence (Q9BYT3 whole entry, looked up): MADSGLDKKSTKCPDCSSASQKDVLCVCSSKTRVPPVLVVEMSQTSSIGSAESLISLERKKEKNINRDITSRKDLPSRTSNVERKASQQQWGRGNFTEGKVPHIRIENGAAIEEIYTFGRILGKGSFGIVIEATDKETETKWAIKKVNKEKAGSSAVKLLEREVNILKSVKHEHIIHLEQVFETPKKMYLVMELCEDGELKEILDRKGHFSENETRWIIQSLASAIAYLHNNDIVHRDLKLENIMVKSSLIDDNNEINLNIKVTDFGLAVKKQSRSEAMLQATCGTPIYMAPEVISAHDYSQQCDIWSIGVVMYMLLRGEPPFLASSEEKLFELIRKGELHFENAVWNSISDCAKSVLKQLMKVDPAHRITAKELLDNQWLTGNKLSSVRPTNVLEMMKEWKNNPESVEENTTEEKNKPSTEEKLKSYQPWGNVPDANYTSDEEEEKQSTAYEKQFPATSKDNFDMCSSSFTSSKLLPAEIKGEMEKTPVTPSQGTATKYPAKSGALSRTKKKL
NOMO-1 viab: STK33 inhibitor candidate reducing NOMO-1 cell viability; inhibition, % (no concentration beside the values); hit rate 7.5% among 37,000; NOMO-1 AML viability, CellTiter-Glo luminescence, 72 h; AID 2330; in the data active = inhibition above about 80%; inconclusive = no clear call, values can overlap the other calls
PD-1 reversal: reversal of PD-1 mediated T-cell inhibition; activation, % (no concentration beside the values); 29,000 tested, under 10 active; AID 2316; primary human CD4 T cells, PD-L1 beads, CellTiter-Glo 96 h; call rule not given here;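 note: 0% = median vehicle wells and 100% = positive control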
Starred values were filed as active, the others as inactive; ? = inconclusive; . = not tested or not shown. The sample as a whole holds a higher share of hits than the screen did.

SMILES | STK33 kin inh | NOMO-1 viab | PD-1 reversal
CCC(Oc1cccc(NC(=O)c2cccc(OC)c2)c1)C(=O)c1ccccc1 (stereo not given) | ? | -13 | 0
COc1ccccc1NC(=O)COc1ccc2oc3c(c2c1)CCCC3 | . | 36 | 0
C[C@@H]1CN([C@@H](C)CO)C(=O)Cc2cc(NC(=O)CCC(F)(F)F)ccc2O[C@@H]1CN(C)S(=O)(=O)c1ccc(F)cc1 | -3 | 24 | 0
COc1ccc(NC(=O)Nc2ccc3c(c2)CC(=O)N([C@@H](C)CO)C[C@@H](C)[C@@H](CN(C)Cc2ccc(Oc4ccccc4)cc2)O3)cc1 | . | 60 | .
C[C@@H]1CCCCO[C@H](CN(C)Cc2ccc(C(=O)Nc3ccccc3N)cc2)[C@@H](C)CN([C@H](C)CO)C(=O)c2cc(NS(=O)(=O)c3ccc(F)cc3)ccc2O1 | . | 128* | 0
COc1ccc(OC)c(NC(=O)COc2cc(C)c(Br)cc2C)c1 | 0 | -2 | .
Cc1ccc(S(=O)(=O)Nc2ccc3c(c2)CC(=O)N([C@H](C)CO)C[C@H](C)[C@H](CN(C)Cc2ccc(Oc4ccccc4)cc2)O3)cc1 | 8 | 111* | 3
CCOC(=O)c1c(NC(=O)C2CC(c3ccccc3O)=NO2)sc2c1CCCC2 (stereo not given) | 0 | 30 | .
COc1cc(NC(=O)C(C)Oc2ccc(Cl)cc2C)c(C(=O)O)cc1OC (stereo not given) | 5 | 9 | .
CC(=O)c1ccc(NC(=O)Cn2cnc3c(sc4nc5c(cc43)COC(C)(C)C5)c2=O)cc1 | 1 | 21 | 1
CC(=O)NC(=O)C1C=C2C=CC=CC2OC1=Nc1ccc(C(F)(F)F)cc1 (stereo not given) | . | 4 | 0
CCOC(=O)c1c(NC(=O)CSc2ncccn2)sc2c1CCCC2 | -1 | 29 | -3
O=C(CSc1nnc(-c2cccnc2)n1-c1ccccc1)Nc1cc(C(F)(F)F)ccc1Cl | 0 | 24 | .
COc1ccc(NC(=O)Nc2ccc3c(c2)CC(=O)N([C@@H](C)CO)C[C@H](C)[C@@H](CN(C)Cc2ccc(Cl)c(Cl)c2)O3)cc1 | 0 | 46 | .
CCn1c(SCC(=O)Nc2ccc(C)cc2)nnc1-c1cccnc1 | 2 | 0 | .
O=C1c2cccc(O)c2C(=O)c2c(O)cccc21 | 27* | 42 | .
Cc1ccc2nc(-c3cccc(NC(=O)COc4ccccc4C)c3)oc2c1 | -4 | 41 | 1
C[C@@H]1CCCCO[C@@H](CN(C)Cc2ccc(C(F)(F)F)cc2)[C@@H](C)CN([C@H](C)CO)C(=O)c2cc(NC(=O)c3ccncc3)ccc2O1 | -1 | 20 | .
COc1cc(C2CC(=O)c3c(O)cc(O)cc3O2)ccc1O (stereo not given) | 4 | -23 | -2
C[C@@H]1CN([C@H](C)CO)C(=O)c2cccc(NS(=O)(=O)c3ccc(Cl)cc3)c2O[C@@H]1CN(C)Cc1ccc(C(=O)Nc2ccccc2N)cc1 | . | 126* | -3
C[C@@H]1CN([C@@H](C)CO)C(=O)Cc2cc(NC(=O)Nc3ccccc3)ccc2O[C@@H]1CN(C)Cc1ccc(Cl)c(Cl)c1 | 1 | 103* | -3
Cc1ccc(S(=O)(=O)Nc2ccc3c(c2)C(=O)N([C@H](C)CO)C[C@H](C)[C@H](CN(C)C(=O)Nc2cccc4ccccc24)OCCCC[C@@H](C)O3)cc1 | 5 | 111* | -1
C[C@H]1CN([C@@H](C)CO)C(=O)c2cc(NS(=O)(=O)c3ccc(Cl)cc3)ccc2O[C@H]1CN(C)Cc1ccc(-c2ccccc2)cc1 | 1 | 62 | 1
C[C@@H]1CN([C@H](C)CO)C(=O)c2cccc(NC(=O)Nc3ccc4c(c3)OCO4)c2O[C@H]1CN(C)C(=O)Nc1ccc2c(c1)OCO2 | . | -11 | 1
O=c1c(-c2ccc(O)cc2)coc2cc(O[C@@H]3O[C@H](CO)[C@@H](O)[C@H](O)[C@H]3O)cc(O)c12 | -4 | 96* | 1
SMILES | STK33 kin inh | NOMO-1 viab | PD-1 reversal
Cc1ccccc1-c1cc(C(=O)NCCCn2ccnc2)c2cc(Cl)ccc2n1 | 0 | -20 | .
CCN(CC(=O)Nc1ccc(C(N)=O)cc1)S(=O)(=O)c1ccc(F)cc1 | -3 | -17 | 3
O=C1C(c2c(O)[nH]c3ccccc23)=Nc2ccccc21 | 25* | 50 | 0
Cc1ccc(NC(=O)CSc2nnnn2-c2ccc(Cl)c(C(=O)O)c2)cc1C | -2 | 24 | .
C[C@@H]1CN([C@@H](C)CO)C(=O)c2cccc(NC(=O)Nc3ccc(C(F)(F)F)cc3)c2O[C@@H]1CN(C)C(=O)Nc1ccccc1 | . | 112* | 0
Cc1nn(CC(O)COc2ccc3c(c2)CCC3)c(C)c1Br (stereo not given) | 1 | 96* | -5
CC(=O)c1ccc(NC(=O)CN(C)S(=O)(=O)c2ccc(Cl)cc2)cc1 | 0 | -13 | 1
CC(Oc1ccc(Cl)cc1Cl)C(=O)Nc1cc(-c2nc3ccccc3o2)ccc1Cl (stereo not given) | 3 | 35 | 2
COc1cc(N)c(Cl)cc1C(=O)N[C@H]1CCN(CCCOc2ccc(F)cc2)C[C@H]1OC | -1 | 12 | .
COc1ccc(CN(C)C[C@@H]2Oc3ccc(NS(=O)(=O)c4ccc(Cl)cc4)cc3CC(=O)N([C@H](C)CO)C[C@H]2C)cc1 | 0 | 18 | .
Cc1ccc(-n2nnnc2SCC(=O)Nc2ccc(N3CCOCC3)c(Cl)c2)cc1C | 4 | 32 | 0
CSc1cccc(NC(=O)CN(C)S(=O)(=O)c2ccc3ccccc3c2)c1 | -7 | -13 | 1
C[C@H]1CN([C@@H](C)CO)C(=O)c2cccc(NC(=O)Nc3ccc(F)cc3)c2O[C@H]1CN(C)Cc1ccc2c(c1)OCO2 | . | 30 | 0
CN1CCN(C(=O)CN(c2ccc(I)cc2)S(=O)(=O)c2ccccc2)CC1 | -3 | 20 | .
COC(=O)c1ccc(Cl)c(NC(=O)CN(c2ccccc2Br)S(C)(=O)=O)c1 | 2 | 95* | 1
C[C@@H]1CN([C@H](C)CO)C(=O)Cc2cc(NC(=O)Nc3ccc(C(F)(F)F)cc3)ccc2O[C@@H]1CN(C)Cc1ccc(Oc2ccccc2)cc1 | -3 | 115* | -10
CCN(CC)C(=S)Oc1ccccc1C(=O)Nc1ccc(Cl)c(Cl)c1 | . | 14 | 2
C[C@@H]1CN([C@@H](C)CO)C(=O)c2cc(NC(=O)Nc3ccc4c(c3)OCO4)ccc2O[C@@H]1CN(C)Cc1ccc(Cl)c(Cl)c1 | 2 | 95* | 2
Cn1c(O)c(C=Nc2cccc(Cl)c2)c2ccccc21 | . | 35 | -2
C=C1C(=O)O[C@H]2C1C[C@@H](OC(C)=O)[C@@]1(C)[C@@H](OC(C)=O)C[C@@H](OC(C)=O)C(=C)[C@H]21 (stereo not given in full) | -1 | 120* | -13
O=C1C=CC(=O)N1c1ccccc1 | . | 114* | -7
CCOC(=O)c1cnc(SCC(=O)Nc2ccc(Cl)cc2Cl)nc1N | -4 | 71 | -6
Cc1sc2nc3c4ccccc4c(NCC4CCCO4)nn3c(=O)c2c1C (stereo not given) | . | 87* | 0
